Assay [1] in a line: Confirmatory screen GU Rhodamine qHTS for Zika virus inhibitors qHTS (AID 1347157). Further: potency means the concentration at half of the fitted maximal effect; nearly all actives have a fitted effect of over 70% in size. The gist of the method:
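Percent inhibition came from the 15-min rise in Rhodamine110 fluorescence (1.5 microM substrate, ~15% conversion), normalized to no-inhibitor and no-enzyme wells and Hill-fitted. Unlinked protease, 25 nM, pH 8.0 Tris buffer; compounds up to 114 microM, 15-min preincubation.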

The nature of assay [2]: ZIKV-mCherry secondary qHTS for Zika virus inhibitors (AID 1347158). Further: top concentration of the series differs between compounds. A digest of the protocol:
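Compounds were tested in Vero monkey kidney cells infected with recombinant mCherry-expressing Zika virus at MOI 1 for 48-72 h at 37 °C. Fixed cells were nuclear-stained and imaged, and infection rate was taken as the fraction of mCherry-positive cells.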

Assay [3] is described as follows: Confirmatory screen NINDS Rhodamine qHTS for Zika virus inhibitors (AID 1347161). Further: potency means the concentration at half of the fitted maximal effect; nearly all actives have a fitted effect of over 60% in size. A digest of the protocol:
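Enzyme (25 nM, linked NS2B-NS3) was preincubated 15 min with compound in 10 mM Tris-HCl pH 8.0, 0.01% Tween 20. Rhodamine110 substrate (1.5 microM) was then added and fluorescence read at start and after 15 min.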

Assay [4] deals with Zika virus NS2B-NS3 protease (linked). Kind of assay: 384 well plate NINDS AMC confirmatory qHTS for Zika virus inhibitors (AID 1347163). Further: potency means the concentration at half of the fitted maximal effect; nearly all actives have a fitted effect of over 50% in size. As to conditions: Recombinant NS2B-NS3 protease, Ac-VKTGKR-AMC fluorescence. A digest of the protocol:
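Fluorescence at 355/460 nm was read after 25 minutes of cleavage of 30 microM Ac-VKTGKR-AMC at room temperature, in the dark. Before substrate addition, compounds (up to 1 mM final) sat ~15 minutes with 5, 30 or 60 nM linked protease. Signals were normalized to no-enzyme and no-inhibitor wells.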

Assay [5] has as its system Zika virus NS2B-NS3 protease (linked construct). Kind of assay: 384 well plate NINDS Rhodamine confirmatory qHTS for Zika virus inhibitors (AID 1347164). Further: potency means the concentration at half of the fitted maximal effect; nearly all actives have a fitted effect of over 65% in size. The following applies: rhodamine-110 peptide substrate fluorescence. A digest of the protocol: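 Compounds are incubated about 15 minutes with linked protease (5, 30 or 60 nM final). Rhodamine 110-tagged Ac-LKRR substrate (10 microM final) is added and fluorescence measured after 25 minutes.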

Assay [6] has as its system Zika virus NS2B-NS3 protease. The experiment in a line: Primary screen GU AMC qHTS for Zika virus inhibitors (AID 1347154). Further: nearly all actives have a fitted effect of over 70% in size. A digest of the protocol:
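Fluorogenic AMC-substrate cleavage by noncovalent NS2B-NS3 protease complex (25 nM, pH 8.0 Tris buffer with Tween 20) followed for 15 minutes at room temperature (~20% conversion). Percent inhibition from ex340/em450 signal change, fitted by 4-parameter Hill equation.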

The nature of assay [7]: qHTS to identify inhibitors of the type 1 interferon - major histocompatibility complex class I in skeletal muscle: primary screen against the NCATS Mechanism Interrogation Plate v5.0 (MIPE) Libary (AID 1347411). Further: nearly all actives have a fitted effect of over 65% in size. The gist of the method:
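Seed engineered human myoblasts (HLA-B HiBit) in medium without dexamethasone containing 4 ng/ml IFN-beta; after 1 hr add compound titrations (top 46 uM final). Incubate 24 hrs at 37 C, lyse 10 min with HiBiT reagent, read luminescence.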

For assay [8], the system named is Zika virus NS2B-NS3 protease (linked construct). Kind of assay: Primary screen NINDS Rhodamine qHTS for Zika virus inhibitors (AID 1347160). Further: nearly all actives have a fitted effect of over 55% in size. Further: potency means the concentration at half of the fitted maximal effect. The gist of the method: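 Single-chain NS2B-NS3 protease, 25 nM, pH 8.0; compounds preincubated 15 min. Activity: Rhodamine110 release from 1.5 microM substrate over 15 min, room temperature, data fitted to 4-parameter Hill.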

Assay [9] has as its system Zika virus NS2B-NS3 protease (unlinked complex). Kind of assay: Primary screen GU Rhodamine qHTS for Zika virus inhibitors: Unlinked NS2B-NS3 protease assay (AID 1347159). Further: nearly all actives have a fitted effect of over 60% in size. Further: potency means the concentration at half of the fitted maximal effect. The gist of the method: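 Unlinked NS2B/NS3, 25 nM; Rhod110 peptide, 1.5 microM; compounds, up to 114 microM. Reaction run 15 min at RT in 10 mM Tris-HCl pH 8.0, 0.01% Tween 20; kinetic fluorescence change fitted with a 4-parameter Hill model.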

Assay [10] is described as follows: qHTS to identify inhibitors of the type 1 interferon - major histocompatibility complex class I in skeletal muscle: primary screen against the NCATS LOPAC collection (AID 1347405).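 Further: human myoblasts with HiBiT tag on endogenous HLA-B stimulated by IFN-beta; lytic HiBiT luminescence reporting HLA-B protein level.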 A digest of the protocol:
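First, engineered myoblasts carrying HLA-B-HiBiT were seeded in medium lacking dexamethasone with 4 ng/ml IFN-beta. After 1 hr, compounds were pinned in (top 46 uM final, 7 points). After 24 hrs at 37 C, luminescence was measured following 10 min lysis.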

Assay [11] is described as follows: qHTS to identify inhibitors of the type 1 interferon - major histocompatibility complex class I in skeletal muscle: primary screen against the NCATS Pharmaceutical Collection (AID 1347407).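 Further: luminescence of HiBiT knocked into endogenous HLA-B as interferon-induced MHC class I level.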 The gist of the method:
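Cells were seeded with 4 ng/ml IFN-beta, incubated 1 h, then dosed with compounds over eight 1:5 steps up to 46 uM final. After 24 h at 37 C, HiBiT lytic reagent was added and luminescence read after 10 min lysis in the dark.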

Assay [12] in a line: qHTS for inhibitors of adenylyl cyclases using a fission yeast platform: a pilot screen against the NCATS LOPAC library (AID 1347410). A digest of the protocol:
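Growth medium went into the plates first, then compounds were pinned (final up to 57 µM), then CHP2027 yeast were added. Plates were incubated overnight (18 h) at 30C in the dark, and GFP was measured by laser scanning cytometry.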

In assay [13] the target is Protein phosphatase 1D (Homo sapiens) (UniProt O15297). The experiment in a line: RapidFire Mass Spectrometry qHTS Assay for Modulators of WT P53-Induced Phosphatase 1 (WIP1) (AID 1347424).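 Further: amount of dephosphorylated VEPPL-S-QETFS peptide product formed by WIP1; series mostly up to about 63 µM.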 The gist of the method: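 RapidFire mass spectrometry measured dephosphorylated peptide after 5 min room-temperature reaction of 2 uM VEPPL-pS-QETFS with 10 nM WIP1 (50 mM Tris-HCl pH 7.5, 30 mM MgCl2, 0.1 mM EGTA, BSA), following 1 hr compound preincubation; 1 uM isotope-labelled product standard.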

Assay [14] can be described thus: Validation qHTS assay for inhibitors of Activation Induced Cytidine Deaminase (AID): UDG Counterscreen signal (AID 1347427). A digest of the protocol:
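Fluorescence at 560 nm excitation, 665 nm emission reports UDG signal after 250 mM NaOH (2x) addition and 30 min. Enzymes (AID 1 uM, UDG 2 U/mL, at 4/3x) preincubated 10 min with compound, then 4 h with 4x 250 nM DJC20/DJC23 substrate at room temperature.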

Values without a mark were called inactive. Records with an inconclusive call do not appear. Entries that show only a call come without a potency. Activity calls are given as the source filed them. The call rests on the fitted dose curve; in most records, active means well fitted curve in the direction sought with a large enough effect; inconclusive means small, poorly fitted or top-dose-only effect, or another doubt; inactive means no such curve, though single readings can be large; an effect the other way counts as inactive or inconclusive.

Protein phosphatase 1D (Homo sapiens), sequence (O15297 whole entry, looked up): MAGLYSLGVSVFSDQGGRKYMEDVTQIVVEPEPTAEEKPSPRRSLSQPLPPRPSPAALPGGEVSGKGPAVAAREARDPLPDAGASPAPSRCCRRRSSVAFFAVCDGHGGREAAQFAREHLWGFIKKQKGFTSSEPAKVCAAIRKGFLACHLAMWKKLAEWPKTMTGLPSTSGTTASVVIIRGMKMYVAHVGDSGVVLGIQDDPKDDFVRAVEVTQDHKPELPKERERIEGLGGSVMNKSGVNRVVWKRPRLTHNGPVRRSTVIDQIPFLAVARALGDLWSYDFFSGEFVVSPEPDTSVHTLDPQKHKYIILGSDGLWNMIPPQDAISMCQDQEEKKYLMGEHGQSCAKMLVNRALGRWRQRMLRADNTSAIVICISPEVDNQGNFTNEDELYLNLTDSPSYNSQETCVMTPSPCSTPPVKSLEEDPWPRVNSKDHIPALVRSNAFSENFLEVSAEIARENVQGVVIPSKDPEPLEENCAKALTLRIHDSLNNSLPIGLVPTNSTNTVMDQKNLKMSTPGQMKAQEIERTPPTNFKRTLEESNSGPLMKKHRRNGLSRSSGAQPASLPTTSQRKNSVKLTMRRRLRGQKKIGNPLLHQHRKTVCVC

`CC1(C)C(\C=C/C=C\C=C/C=C2/N(CCCCS(=O)(=O)O)c3ccc4ccccc4c3C2(C)C)=[N+](CCCCS(=O)(=O)[O-])c2ccc3ccccc3c21`: the Potency in [1] is 3.98 µM (active); in assay [3], 5.62 µM (active); in assay [4], 39.8 µM (active); in [5], 4.47 µM (active). Besides, in assay [2], the result was inactive.
In the case of `CNC(=O)[C@H](Cc1c[nH]c2ccccc12)NC(=O)[C@@H](CC(=O)NO)CC(C)C`, the call in assay [6] was inactive. The Potency entry in assay [7] was “inactive”.
In the case of `CCC(C)[C@@H](N)C(=O)O` (stereo not given in full), the result in [6] was inactive.
Take `COC(=O)C(CN)c1c[nH]c2ccc(OC)cc12` (stereo not given): the compound was called inactive in [6].
On to `CC/C=C\C/C=C\C/C=C\C/C=C\C/C=C\C/C=C\CCC(=O)O`, for which the result in [6] was inactive.
Regarding `CC1CC(OC(=O)C(O)c2ccccc2)CC(C)(C)C1` (stereo not given), in assay [8], the Potency result was “inactive”.
Turning to `CN[C@@H]1[C@@H](O)[C@@H](O[C@@H]2[C@@H](O)[C@H](O[C@H]3O[C@H](CN)[C@@H](O)[C@H](O)[C@H]3O)[C@@H](N)C[C@H]2NC(=O)C(O)CN)OC[C@]1(C)O` (stereo not given in full), the Potency result in [7] is “inactive”.
`COc1ccc([C@@H]2CC(=O)c3c(O)cc(O[C@@H]4O[C@H](CO[C@@H]5O[C@@H](C)[C@H](O)[C@@H](O)[C@H]5O)[C@@H](O)[C@H](O)[C@H]4O)cc3O2)cc1O`: in assay [7], the Potency result was “inactive”.
Regarding `C=C1CC[C@H](O)CC1=C/C=C1\CCC[C@]2(C)[C@@H]([C@H](C)/C=C/[C@H](C)C(C)C)CC[C@@H]12`, the values for the Potency in [9] and in assay [8] were 11.2 µM (active) and 12.6 µM (active), respectively.
As to `CO[C@H]1O[C@@H]2O[C@@]3(C)CC[C@H]4[C@H](C)CC[C@@H]([C@H]1C)[C@@]24OO3`, the Potency result in assay [7] was “inactive”.
`CC[C@H](CC[C@@H](C)[C@H]1CC[C@H]2[C@@H]3CC=C4C[C@@H](O)CC[C@]4(C)[C@H]3CC[C@]12C)C(C)C`: the Potency result in assay [7] is “inactive”.
As for `CO[C@H]1C[C@@H]2CC[C@@H](C)[C@@](O)(O2)C(=O)C(=O)N2CCCC[C@H]2C(=O)O[C@H]([C@H](C)C[C@@H]2CC[C@@H](OC(=O)C(C)(CO)CO)[C@H](OC)C2)CC(=O)[C@H](C)/C=C(\C)[C@@H](O)[C@@H](OC)C(=O)[C@H](C)C[C@H](C)/C=C/C=C/C=C/1C`, the Potency entry in assay [9] and in assay [8] was “inactive” each time.
Turning to `CC(=O)Nc1ccc(NC(=S)NC(=O)c2ccc(C(C)(C)C)cc2)cc1`, the Potency result in assay [9] and in [8] was “inactive” in each case.
On to `Oc1ccc(/C=C/c2cc(O)cc(O)c2)cc1`, for which the outcome in assay [10], in assay [11], in [12], in assay [13] and in assay [14] was inactive. In addition, the Potency result in assay [7] was “inactive”.
As for `C=C1[C@H](CO)[C@@H](O)C[C@@H]1n1cnc2c(=O)[nH]c(N)nc21`, the Potency entry in [9], in [8] and in [7] was “inactive” each time.

These data come from PubChem BioAssay (NCATS).
